PubChem BioAssay AID1159580 (chemical genetic matrix, 2015)
Out of some 5,500 compounds screened, about 2,000 (36%) were called active. About 18% were inconclusive and are not listed. Cut-off read from the data, not from the text of the source: active = normalized growth mostly below about 0.91 (no sharp cut-off); inconclusive = no clear call, values can overlap the other calls; inactive = mostly above about 0.92. Some of the results follow.

Assay: chemical genetic growth profiling, strain panel (AID 1159580);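 note: tested at 20 µM; growth read once vehicle control cultures reached saturation at 30 °C; 1 = growth at the plate median or of vehicle wells; lower values mean less growth of the strain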
Settings: growth OD

Measured: normalized growth

CCOc1ccc(Cc2nccc3cc(OCC)c(OCC)cc23)cc1OCC
active: S. cerevisiae deletion strains, locus YKR001C, strain vps1, active compounds read low 0.88 | S. cerevisiae deletion strains, locus YLR268W, strain sec22, active compounds read low 0.873 | S. cerevisiae deletion strains, locus YLR418C, strain cdc73, active compounds read low 0.772 | S. cerevisiae deletion strains, locus YNL307C, strain MCK1, active compounds read low 0.875 | S. cerevisiae deletion strains, locus YPR163C, strain tif3, active compounds read low 0.898
inactive: S. cerevisiae deletion strains, locus YJR075W, strain HOC1, active compounds read low 0.92 | S. cerevisiae deletion strains, locus YKL009W, strain mrt4, active compounds read low 0.969 | S. cerevisiae deletion strains, locus YKL068W, active compounds read low 0.986 | S. cerevisiae deletion strains, locus YKL085W, strain MDH1 (second series), active compounds read low 0.985 | S. cerevisiae deletion strains, locus YKL085W, strain MDH1, active compounds read low 0.985 | S. cerevisiae deletion strains, locus YKL160W, strain elf1, active compounds read low 0.98 | S. cerevisiae deletion strains, locus YKL190W, strain CNB1, active compounds read low 0.98 | S. cerevisiae deletion strains, locus YKR026C, strain gcn3, active compounds read low 0.975 | S. cerevisiae deletion strains, locus YKR091W, strain srl3, active compounds read low 0.979 | S. cerevisiae deletion strains, locus YLL001W, strain dnm1, active compounds read low 0.96 | S. cerevisiae deletion strains, locus YLL026W, active compounds read low 0.984 | S. cerevisiae deletion strains, locus YLL041C, strain sdh2, active compounds read low 0.975 | S. cerevisiae deletion strains, locus YLR027C, strain aat2, active compounds read low 0.97 | S. cerevisiae deletion strains, locus YLR039C, strain RIC1, active compounds read low 0.878 | S. cerevisiae deletion strains, locus YLR058C, strain SHM2, active compounds read low 0.949 | S. cerevisiae deletion strains, locus YLR102C, strain apc9, active compounds read low 0.978 | S. cerevisiae deletion strains, locus YLR113W, strain HOG1, active compounds read low 1.02 | S. cerevisiae deletion strains, locus YLR221C, strain rsa3, active compounds read low 0.982 | S. cerevisiae deletion strains, locus YLR258W, strain gsy2, active compounds read low 0.968 | S. cerevisiae deletion strains, locus YLR262C, strain YPT6 (second series), active compounds read low 0.871 | S. cerevisiae deletion strains, locus YLR262C, strain YPT6, active compounds read low 0.861 | S. cerevisiae deletion strains, locus YLR320W, strain mms22, active compounds read low 0.949 | S. cerevisiae deletion strains, locus YLR330W, strain CHS5, active compounds read low 0.979 | S. cerevisiae deletion strains, locus YLR342W, strain FKS1 (second series), active compounds read low 0.901 | S. cerevisiae deletion strains, locus YLR342W, strain FKS1, active compounds read low 0.963 | S. cerevisiae deletion strains, locus YLR357W, strain rsc2, active compounds read low 0.899 | S. cerevisiae deletion strains, locus YLR370C, strain arc18, active compounds read low 0.977 | S. cerevisiae deletion strains, locus YLR371W, strain rom2, active compounds read low 0.966 | S. cerevisiae deletion strains, locus YLR384C, strain iki3, active compounds read low 0.989 | S. cerevisiae deletion strains, locus YML016C, strain PPZ1, active compounds read low 0.973 | S. cerevisiae deletion strains, locus YML032C, strain rad52, active compounds read low 0.943 | S. cerevisiae deletion strains, locus YML120C, strain ndi1, active compounds read low 0.965 | S. cerevisiae deletion strains, locus YML124C, strain tub3, active compounds read low 0.979 | S. cerevisiae deletion strains, locus YMR058W, strain fet3, active compounds read low 0.967 | S. cerevisiae deletion strains, locus YMR078C, strain ctf18, active compounds read low 0.957 | S. cerevisiae deletion strains, locus YMR125W, strain sto1, active compounds read low 1.01 | S. cerevisiae deletion strains, locus YMR129W, active compounds read low 0.984 | S. cerevisiae deletion strains, locus YMR205C, strain PFK2, active compounds read low 0.938 | S. cerevisiae deletion strains, locus YMR223W, strain ubp8, active compounds read low 0.971 | S. cerevisiae deletion strains, locus YMR231W, strain pep5, active compounds read low 0.979 | S. cerevisiae deletion strains, locus YMR307W, strain GAS1, active compounds read low 0.769 | S. cerevisiae deletion strains, locus YNL067W, strain RPL9B, active compounds read low 0.935 | S. cerevisiae deletion strains, locus YNL071W, strain lat1, active compounds read low 0.985 | S. cerevisiae deletion strains, locus YNL128W, strain TEP1, active compounds read low 0.967 | S. cerevisiae deletion strains, locus YNL153C, strain GIM3, active compounds read low 0.961 | S. cerevisiae deletion strains, locus YNL183C, strain NPR1, active compounds read low 0.899 | S. cerevisiae deletion strains, locus YNL209W, strain ssb2, active compounds read low 0.98 | S. cerevisiae deletion strains, locus YNL233W, strain BNI4, active compounds read low 0.917 | S. cerevisiae deletion strains, locus YNL248C, strain rpa49, active compounds read low 0.942 | S. cerevisiae deletion strains, locus YNL250W, strain rad50, active compounds read low 0.98 | S. cerevisiae deletion strains, locus YNL271C, strain bni1, active compounds read low 0.979 | S. cerevisiae deletion strains, locus YNL298W, strain CLA4, active compounds read low 0.993 | S. cerevisiae deletion strains, locus YNL322C, strain KRE1 (second series), active compounds read low 0.982 | S. cerevisiae deletion strains, locus YNL322C, strain KRE1, active compounds read low 0.986 | S. cerevisiae deletion strains, locus YNR049C, strain mso1, active compounds read low 0.965 | S. cerevisiae deletion strains, locus YNR052C, strain pop2, active compounds read low 0.974 | S. cerevisiae deletion strains, locus YOL006C, strain TOP1, active compounds read low 0.771 | S. cerevisiae deletion strains, locus YOL012C, strain htz1 1.53 | S. cerevisiae deletion strains, locus YOL147C, strain pex11, active compounds read low 0.969 | S. cerevisiae deletion strains, locus YOR001W, strain rrp6, active compounds read low 0.966 | S. cerevisiae deletion strains, locus YOR061W, strain CKA2, active compounds read low 0.978 | S. cerevisiae deletion strains, locus YOR069W, strain VPS5, active compounds read low 0.98 | S. cerevisiae deletion strains, locus YOR070C, strain gyp1, active compounds read low 0.976 | S. cerevisiae deletion strains, locus YOR080W, strain dia2, active compounds read low 0.977 | S. cerevisiae deletion strains, locus YOR083W, strain WHI5, active compounds read low 0.95 | S. cerevisiae deletion strains, locus YOR106W, strain vam3, active compounds read low 0.928 | S. cerevisiae deletion strains, locus YOR136W, strain idh2, active compounds read low 0.974 | S. cerevisiae deletion strains, locus YOR144C, strain elg1, active compounds read low 0.974 | S. cerevisiae deletion strains, locus YOR184W, strain ser1, active compounds read low 0.899 | S. cerevisiae deletion strains, locus YOR231W, strain MKK1, active compounds read low 0.978 | S. cerevisiae deletion strains, locus YOR265W, strain rbl2, active compounds read low 0.993 | S. cerevisiae deletion strains, locus YOR270C, strain vph1, active compounds read low 0.849 | S. cerevisiae deletion strains, locus YOR290C, strain snf2, active compounds read low 0.974 | S. cerevisiae deletion strains, locus YOR316C, strain cot1, active compounds read low 0.967 | S. cerevisiae deletion strains, locus YPL051W, strain arl3, active compounds read low 0.948 | S. cerevisiae deletion strains, locus YPL055C, strain LGE1, active compounds read low 0.906 | S. cerevisiae deletion strains, locus YPL078C, strain atp4, active compounds read low 0.962 | S. cerevisiae deletion strains, locus YPL106C, strain sse1, active compounds read low 0.999 | S. cerevisiae deletion strains, locus YPL240C, strain hsp82, active compounds read low 0.991 | S. cerevisiae deletion strains, locus YPL241C, strain CIN2, active compounds read low 0.984 | S. cerevisiae deletion strains, locus YPL256C, strain CLN2, active compounds read low 0.963 | S. cerevisiae deletion strains, locus YPR119W, strain clb2, active compounds read low 0.964 | S. cerevisiae deletion strains, locus YPR141C, strain kar3, active compounds read low 0.974 | S. cerevisiae deletion strains, locus YPR167C, strain met16, active compounds read low 0.97 | S. cerevisiae deletion strains, strain wtn01, active compounds read low 0.924 | S. cerevisiae strains, strain wild type, active compounds read low 0.961
